TGFb SMAD3 inh – inhibitors of TGF-b signaling. HepG2 CAGA-GFP TGF-b/SMAD3 reporter, GFP fluorescence, 18 h; TGF-beta stimulated, 500 pg/mL final. Potency, µM (highest dose often 46.1 µM), inactives show top-dose activity, negative = inhibition, most hits filed as inhibitors. actives 1.2% (n = 410,000). AID 588855; also: % is scaled to controls: 0 for no effect and ±100 for the full control effect; nearly all actives have a fitted effect of over 65% in size
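Cell-based qHTS in HEPG2 carrying a CAGA-GFP Smad reporter; compounds added before 500 pg/mL final TGF-beta, 18 h incubation at 37 degrees C, GFP fluorescence quantified per cell by imaging cytometry.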
TDP1 cell noCPT – qHTS for Inhibitors of human tyrosyl-DNA phosphodiesterase 1 (TDP1): qHTS in cells in absence of CPT | actives 15% (n = 420,000) | Potency, µM (titrated, usually from 46.2 µM), inactives show at the highest dose activity change, negative = growth inhibition, actives largely listed as inhibitors | DT40 Tdp1-/- hTDP1 cells, no CPT, ATP luminescence, 48 h; also: % is scaled to controls: 0 for no effect and ±100 for the full control effect; nearly all actives have a fitted effect of over 55% in size
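Compound effects on proliferation are scored in DT40 Tdp1-/-;hTDP1 cells in the absence of CPT. ATP levels (CellTiter-Glo luminescence) are recorded after a ≥48 hr, 37 °C incubation.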
TDP1 cell CPT – DT40-hTDP1 cell growth loss with CPT; actives 12% (n = 420,000); chicken DT40 Tdp1-/-;hTDP1 cells + 20 nM CPT, ATP luminescence, 48 h; AID 686979; Potency, µM (titrated, usually from 46.2 µM), for the others: at the highest dose activity change, negative = growth inhibition, actives largely listed as inhibitors; also: % is scaled to controls: 0 for no effect and ±100 for the full control effect; nearly all actives have a fitted effect of over 55% in size
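Chicken DT40 Tdp1-/- cells stably complemented with human TDP1 were seeded at 400 cells/well in medium containing 20 nM camptothecin, exposed to pin-transferred compounds, and grown at 37 °C for at least 48 hr. Viability was read as ATP luminescence.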
HT1080 IDH1KD tx – toxicity to HT-1080 IDH1 knockdown cells (counter line) | AID 686971 | actives 2% (n = 360,000) | HT-1080 IDH1 knockdown viability, ATP luminescence, 48 h | Potency, µM (top dose mostly 46.1 µM), without a hit: at the top dose activity, negative = toxicity, hits mostly cytotoxic;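 also: 0% = DMSO wells and -100% = cell-free medium wells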
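Luminescent ATP read-out (CellTiter-Glo, 10 min at room temperature) after 48 h compound exposure at 37 °C gave viability of IDH1-knockdown HT-1080 cells. Activity was normalised to DMSO and cell-free wells, then fitted as concentration-response curves.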
HT1080-NT tox – kills 2HG-producing HT-1080-NT fibrosarcoma cells; HT-1080-NT fibrosarcoma viability, CellTiter-Glo ATP luminescence, 48 h; actives 1.6% (n = 360,000); Potency, µM (series often up to 46.1 µM), for inactives: at the top dose activity, negative = less viability, most hits filed as cytotoxic; AID 686970;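 also: NT is the 2HG producing partner of a matched IDH1 knockdown line; 0% = DMSO-treated cells and -100% = media-only wells without cells; nearly all actives have a fitted effect of over 55% in size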
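Read-out is CellTiter-Glo luminescence after 10 minutes at room temperature, following 48 hours' compound treatment of HT-1080-NT cells (750 cells/well, RPMI, 5% FBS, 37 degrees C).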
HepG2 tox – kills HepG2 cells in TGF-b inhibitor counter-screen | AID 588856 | HepG2 CAGA-GFP viability, ATP luminescence, 18 h | Potency, µM (doses to about 46.1 µM), inactives show at the top dose activity change, negative = cytotoxicity, hits mostly cytotoxic | actives 0.76% (n = 410,000)
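CellTiter-Glo luminescence gave cytotoxicity after 18 hours at 37 degrees C. The cells were HepG2 CAGA-GFP in 1% FBS DMEM, stimulated with 500 pg/mL TGF-beta after compound addition. %Activity was normalised to no-cell wells (complete cell-killing) and DMSO (no toxicity), and curves were fitted and classified.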
An asterisk follows results filed as active; ? = inconclusive; nt = no result shown; [ ] = remark or other dose. Sampled rows, rich in hits. Any-hit rate of the full collection: about 17%. Calls follow the shape of the dose curve; as a rule, active = well fitted curve in the direction sought with a large enough effect; inconclusive = small, poorly fitted or top-dose-only effect, or another doubt; inactive = no such curve, though single readings can be large; an effect the other way counts as inactive or inconclusive. Potency is read from the fitted curve at half-maximal effect.

SMILES | TGFb SMAD3 inh | TDP1 cell noCPT | TDP1 cell CPT | HT1080 IDH1KD tx | HT1080-NT tox | HepG2 tox
O=C(Nc1ccccc1)Nc1csc2ccccc12 | ? | ? | ? | ? | -22.5% | 17.8µM*
CCOC(=O)c1c(C)oc2ccc(N(C(C)=O)S(=O)(=O)c3c(C)cc(C)cc3C)cc12 | 7.2% | nt | nt | nt | nt | -9.7%
CN(CC(=O)Nc1cccc(F)c1)C(=O)c1ccc(COc2ccccc2)cc1 | -11.0% | ? | ? | -20.9% | 25.9µM* | -13.0%
COc1cccc(-c2nnc3sc(-c4ccccn4)nn23)c1 | 21.6% | 23.1µM* | ? | -4.7% | 2.0% | 2.1%
Cc1ccc2c(=O)cc(CSc3ccccc3)[nH]c2c1C | 9.7% | ? | ? | nt | nt | 0.5%
COc1ccc(NC(=O)N(C)C[C@H]2Oc3c(NC(=O)c4ccncc4)cccc3C(=O)N([C@H](C)CO)C[C@@H]2C)cc1 | 1.1% | -0.6% | 0.0231µM* | -4.1% | 24.0% | 7.8%
COc1ccc2nc(NC(=O)c3ccccc3C(=O)O)sc2c1 | 14.9% | 2.5% | -2.1% | -3.2% | -2.8% | -2.8%
O=C(NC1CCCN(Cc2ccc(Cl)cc2)C1)c1ccoc1 (stereo not drawn) | -13.9% | -12.7% | -26.0% | -6.2% | 0.4% | -12.4%
CC(C)(C)NC(=O)NC12CC3CC(CC(C3)C1)C2 | -20.5% | -9.0% | 4.8% | 3.9% | -0.9% | -18.0%
Cc1ccc(C(=O)CCC(=O)Nc2ccccc2F)cc1 | -2.4% | 19.5% | -14.6% | 13.5% | 5.1% | 0.8%
C=CCC[C@H](CCCCC)OC(=O)/C=C/[C@@H](O)[C@H](O)C[C@@H](O)CC=C | nt | 18.4µM* | 18.4µM* | ? | -28.3% | nt
Cc1cc(C)nc(SCC(=O)N2CCc3ccccc32)n1 | -0.8% | -4.1% | -15.5% | 5.2% | 5.1% | 6.9%
N#Cc1ccc(C(C(=O)Nc2ccc3c(c2)OCCO3)n2c(=O)c(-c3ccco3)nc3ccccc32)cc1 (stereo not drawn) | nt | -27.2% | -106.4% | -12.0% | 0.0% | nt
Cc1ccccc1Cn1c2ccccc2c2cnn(CC(=O)NC3CCCCCC3)c(=O)c21 | -3.2% | 10.3µM* | 11.6µM* | nt | nt | -0.5%
c1ccc(-c2ccc(-c3csnn3)cc2)cc1 | 12.5% | -5.8% | -0.1% | 6.8%[9.24 µM] | 1.1% | 0.1%
CC(=O)Nc1nc(C)c(C(C)=O)s1 | -0.2% | ? | 14.6µM* | 13.0% | 13.6% | -0.3%
Cc1nc2c(C(=O)NCCc3ccc(Cl)cc3)c[nH]n2c(=O)c1Cc1ccccc1F | 12.6µM* | -8.6% | -5.6% | nt | nt | 15.8µM*
O=C1NC(=O)C(=Cc2ccccc2[N+](=O)[O-])S1 | -5.1% | 20.6µM* | ? | ? | 20.6µM* | -8.8%
CCOC(=O)c1ccc(NC(=O)c2ncn3c2C(=O)NC[C@H]3C)cc1 | -23.2% | ? | ? | -0.2% | 0.8% | -12.8%
Cc1cccc(-n2cc(CN3CCN(Cc4nccn4C)CC3)c(-c3cccc(F)c3)n2)c1 | ? | ? | ? | ? | -24.8% | -34.7%
COc1ccc(C(=O)OCC[N+]2(C)CCOCC2)cc1 | 8.7% | 1.5% | -18.4% | 9.2% | 20.2% | 10.2%
COc1ccccc1NC(=O)CCn1c(=S)oc2ccccc21 | -5.7% | 22.2% | -3.5% | 11.2% | 3.7% | 11.4%
O=C(Nc1cccc(Cl)c1)Nc1cccc(Cl)c1 | -15.8% | 11.6µM* | 14.6µM* | -20.7% | ? | -19.9%

Bioassay records (PubChem)
